sPLA2-III inh – Blocks human group III sPLA2 activity | QFRET BODIPY PC-A2 liposome hydrolysis, fluorescence | inhibition, % at 12.2 µM | hit rate 0.56% among 370,000 | AID 743126;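 active means inhibition above mean plus 3 SD of compounds lying within the high and low control bounds, cut at about 19% in these data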
Target sequence (Q9NZ20 whole entry, looked up): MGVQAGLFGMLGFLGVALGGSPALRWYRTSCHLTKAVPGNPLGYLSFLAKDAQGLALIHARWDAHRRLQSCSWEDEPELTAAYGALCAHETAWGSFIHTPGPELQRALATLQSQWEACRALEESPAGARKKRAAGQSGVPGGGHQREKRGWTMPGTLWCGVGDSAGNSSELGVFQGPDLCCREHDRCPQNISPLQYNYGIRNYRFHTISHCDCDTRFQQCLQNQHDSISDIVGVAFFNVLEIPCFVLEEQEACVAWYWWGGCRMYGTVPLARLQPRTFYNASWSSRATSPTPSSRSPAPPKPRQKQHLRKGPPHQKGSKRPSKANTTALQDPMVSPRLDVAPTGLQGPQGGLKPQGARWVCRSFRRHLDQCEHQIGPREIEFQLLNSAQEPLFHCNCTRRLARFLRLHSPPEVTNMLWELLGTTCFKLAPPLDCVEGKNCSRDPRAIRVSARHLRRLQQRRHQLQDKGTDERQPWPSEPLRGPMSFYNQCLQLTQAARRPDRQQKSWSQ
MsrA inhibitor – bovine MsrA inhibition | purified bovine MsrA, absorbance read-out | inhibition, % at 15.5 µM | hit rate 0.75% among 360,000 | AID 651718; in the data active means inhibition above about 4.5%
rCAG binder – r(CAG) repeat RNA binding; TO-PRO-1 dye displacement fluorescence; inhibition, % at 3 µM; hit rate 1.3% among 370,000; AID 651821;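 active means inhibition above the plate cutoff, the mean of all test compounds on that plate plus 3 SD, cut at about 35% in these data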;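 further: higher means more dye released from RNA so lower well fluorescence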
MsrA act – bovine methionine sulfoxide reductase A activation; purified bovine MsrA, absorbance read-out; hit rate 0.3% among 360,000; activation, % at 10.6 µM; in the data active means activation above about 7.5%
rCAG binder conf – r(CAG) RNA repeat binding, confirmation. hit rate 70% among 4,300. inhibition, % at 3 µM. shares compounds with rCAG binder. TO-PRO-1 dye displacement fluorescence;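 active means inhibition above a per-plate cutoff, the mean inhibition of sample wells plus 3 SD, cut at about 35% in these data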;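 further: loss of TO-PRO-1 fluorescence as compound displaces dye from 1x1 AA loop RNA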
dCAG dye counter – DNA CAG dye complex inhibition counter-screen | hit rate 94% among 4,300 | d(CAG) DNA oligo TO-PRO-1 dye displacement, fluorescence | inhibition, % at 3 µM | shares compounds with rCAG binder | AID 652068;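 active means inhibition above its plate's cutoff, the mean test-well inhibition plus 3 SD, cut at about 4.8% in these data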;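 further: hits displace the dye from DNA and so lower well fluorescence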
DNA CAG DR – DNA CAG dye complex inhibition, dose response counter-screen. hit rate 20% among 250. shares compounds with rCAG binder. IC50, µM. DNA CAG/GTC duplex TO-PRO-1 dye displacement fluorescence. AID 686960; in the data active means IC50 below about 10 µM
Each line names hits and unclear results; the compound was inactive in the other large screens (follow-up assays come after a bar, where shown). Compounds with a hit are over-represented: about 2.8% of the library has one in this group of screens.

Cc1oc2c(cc(NS(=O)(=O)c3ccc4c5c(cccc35)C(=O)N4)c3ccccc32)c1C(=O)OC(C)C	rCAG binder 37 | rCAG binder conf 38 | dCAG dye counter 17
CC(C)c1c(O)nc(SCC(=O)Nc2ccc3c(c2)CCC3)[nH]c1=O	none
CCOC(=O)c1c(C)oc2c1cc(NS(=O)(=O)c1ccc(C(=O)O)cc1)c1ccccc12	rCAG binder 67 | rCAG binder conf 55 | dCAG dye counter 20
Cc1cccn2c(=O)c3cc(C#N)c(=NC(=O)c4ccccc4)n(Cc4ccco4)c3nc12	rCAG binder 35.5 | rCAG binder conf inactive | dCAG dye counter 10.9
CSCC[C@H](NC(=O)OC(C)(C)C)C(=O)NCC1CCC(C(=O)O)CC1 (some centres not stated)	none
CCc1ccc(-c2csc3ncn(Cc4ccc(C(=O)O)cc4)c(=O)c23)cc1	rCAG binder 35 | rCAG binder conf inactive | dCAG dye counter 7.7
CC(NC(=O)CN1c2cccc3cccc(c23)S1(=O)=O)c1ccc(S(N)(=O)=O)cc1 (configuration not stated)	rCAG binder 40.4 | rCAG binder conf inactive | dCAG dye counter 10.3
C[C@H]1O[C@@H](n2c3ccc(Cl)cc3c3ccc4c5cc(Cl)ccc5[nH]c4c32)[C@H](O)[C@H](O)[C@H]1O	rCAG binder 78 (no result: MsrA inhibitor, MsrA act) | rCAG binder conf 54 | dCAG dye counter 43
CN1c2ccsc2/C(=N/Nc2ccc(F)cc2)CS1(=O)=O	none
COc1ccc(-c2ccc(NS(=O)(=O)c3cc([N+](=O)[O-])c(C)c([N+](=O)[O-])c3)cc2)nn1	rCAG binder 56 | rCAG binder conf 42 | dCAG dye counter 15
CCOC(=O)N1CCN(C(=O)c2cccc(N3C(=O)NC4CC3(C)Oc3ccccc34)c2)CC1 (configuration not stated)	none
CCN(CC)c1ccc(C(=O)OCc2cc(=O)oc3cc(O)ccc23)cc1	rCAG binder 35.6 | rCAG binder conf 42.5 | dCAG dye counter 19.5
COCCNC(=S)N(Cc1cccs1)Cc1cc2cccc(C)c2[nH]c1=O	none
CCOc1cc(/C=C(/NC(C)=O)C(=O)O)cc(Cl)c1OCc1cccc(Br)c1	rCAG binder 44 | rCAG binder conf inactive | dCAG dye counter 5.5
CC(=O)c1ccc(OCc2c(-c3ccccc3)nnn2CC(=O)NS(=O)(=O)c2ccc(C)cc2)cc1	rCAG binder 48.4 | rCAG binder conf 60.4 | dCAG dye counter 15.2
CCOc1ccc(C(=O)NCC(C)C)cc1	none
CCN(CC)S(=O)(=O)c1ccc(NS(=O)(=O)c2ccc(OC)c([N+](=O)[O-])c2)cc1	rCAG binder 42 | rCAG binder conf inactive | dCAG dye counter inactive
Cc1cc(F)ccc1S(=O)(=O)Nc1ccccc1C(=O)Nc1ccc2[nH]c(=O)[nH]c2c1	rCAG binder 61 | rCAG binder conf 63 | dCAG dye counter 26
CCOC(=O)N1CCN(C2=C(NS(=O)(=O)c3ccc(NC(C)=O)cc3)C(=O)c3ccccc3C2=O)CC1	none
COC(=O)c1sc(NC(=O)c2cc(C)on2)nc1C	none
CC(=O)Nc1cccc(NC(C)=C(C#N)C#N)c1	none
FC(F)(F)c1ccc(/C=N/n2c(COc3ccccc3)n[nH]c2=S)cc1	rCAG binder 50.6 | rCAG binder conf 37.2 | dCAG dye counter 8.5
CCCCCOC(=O)CCN1C(=O)/C(=C2\SC(=S)N(CCC(=O)OCCCCC)C2=O)SC1=S	none
COC(=O)c1ccc(OCC(=O)c2ccc(C)c(C)c2)cc1	none
CC(=O)Nc1ccc(NC(=O)C2CCN(c3c(Cc4ccccc4)c(C)nc4ncnn34)CC2)cc1	none
COC(=O)C1=C(C)N(Cc2ccc(C(F)(F)F)cc2)C(=NCc2ccccc2)NC1c1ccccc1 (configuration not stated)	none (no result: MsrA act)
COC(=O)c1ccc(CNC(=O)Cn2nnnc2CN(C)C(C)C)cc1	none
O=C(CN1CCCCC1)Nc1nnc(-c2ccc([N+](=O)[O-])cc2)s1	none
CC1=NN(c2ccc(C)cc2)C(=O)/C1=C/c1ccc(-c2cc([N+](=O)[O-])ccc2O)o1	rCAG binder 56 | rCAG binder conf 64 | dCAG dye counter 34
Cc1cccc2c1N(CCCOc1ccc(C(C)(C)C)cc1)C(=O)C2=O	none (no result: sPLA2-III inh, MsrA inhibitor, rCAG binder)
Cc1ccc(S(=O)(=O)Nc2cc(-c3ccc(Cl)cc3)nn2C)cc1	rCAG binder 47.7 | rCAG binder conf 48.3 | dCAG dye counter 11.2
NS(=O)(=O)c1ccc(NC(=S)NC(=O)/C=C/c2ccco2)cc1	rCAG binder 39.6 | rCAG binder conf inactive | dCAG dye counter 10.8
COc1cc2c(cc1OC)C(C)N(CC(=O)Nc1ccc(S(=O)(=O)N3CCCC3)cc1)CC2 (configuration not stated)	none
COc1ccc(NC(=O)CSc2nnc(NC(C)=O)s2)c([N+](=O)[O-])c1	rCAG binder 55.3 | rCAG binder conf inactive | dCAG dye counter inactive
CCc1cccc(NC(=S)N(CCCN2CCOCC2)C(C)c2cc3cccc(OC)c3o2)c1 (configuration not stated)	none
CCN(C(=O)c1ccc(Cl)c(S(=O)(=O)Nc2c(C)n(C)n(-c3ccccc3)c2=O)c1)c1ccccc1	none
O=[N+]([O-])c1ccccc1S(=O)(=O)Nc1cccc(-c2ccc(N3CCCC3)nn2)c1	rCAG binder 36 | rCAG binder conf inactive | dCAG dye counter 9.6
Cc1ccc([N+](=O)[O-])cc1S(=O)(=O)Nc1ccc(-c2ccc(N3CCCC3)nn2)cc1	rCAG binder 37 | rCAG binder conf 43 | dCAG dye counter 16
O=C(Cc1noc2ccccc12)NNC(=S)Nc1ccccc1	none
Cc1noc(C)c1S(=O)(=O)Nc1ccc(C(=O)Nc2ccc(OC(F)(F)F)cc2)cc1	rCAG binder 39 | rCAG binder conf inactive | dCAG dye counter 4.7
O=c1nc(Nc2cccc(Cl)c2)oc2cc(Cl)oc(=O)c12	rCAG binder 44.2 | rCAG binder conf 56.0 | dCAG dye counter 15.8 | DNA CAG DR 8.48
CCc1nnc(NC(=O)CSc2nc3[nH]c(=O)cc(O)c3s2)s1	none
O=C(O)CN1C(=O)/C(=C2\SC(=S)N(C(Cc3ccccc3)C(=O)O)C2=O)c2ccccc21 (configuration not stated)	rCAG binder 69 | rCAG binder conf 47 | dCAG dye counter 12
Cc1ccc(S(=O)(=O)Nc2cc(-c3ccccc3)nn2C)cc1Cl	rCAG binder 56.6 | rCAG binder conf 38.0 | dCAG dye counter 9.9
COCCCNC(=O)c1cccs1	none

Screening results as filed in PubChem BioAssay.
